Most compounds without a hit are left out; they make up all but 5.1% or so of the library.
CRFR2-BP ag = agonists of human CRF-binding protein/CRF-R2 receptor complex; activation, % at 13.2 µM; HEK293 CRF-R2/CRF-BP, calcium dye fluorescence (FLIPR); percent of saturating CRF peptide response; hit rate 0.46% among 350,000;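 active = activation of at least 50%, plus an integration ratio under a set limit after plate pattern correction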;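 note: plate controls were neutral control wells without compound for no effect and CRF at EC100 for full effect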
GRIN3A LBD mod = NR3A (human) ligand-binding domain modulation; Tm shift relative to glycine control, % at 25 µM; NR3A LBD differential scanning fluorimetry, Tm shift; 0% = protein alone, 100% = glycine-bound protein; AID 1259313; hit rate 2.5% among 340,000;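 active = melting temperature shift of at least 10% of the positive control shift, at one fixed dose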
MPTP block = blocks calcium-induced mitochondrial swelling; isolated mouse mitochondria, Ca2+ swelling absorbance, 30 min; inhibition, % at 10 µM; hit rate 1.4% among 360,000; AID 602449;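 active = inhibition of 50% or more, scaled per plate between neutral and stimulator controls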;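 note: 0% = DMSO wells given calcium and 100% = 1 mM EGTA wells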
TMEM16A act = activates or potentiates the mouse TMEM16A chloride channel. AID 623877. B-score at 10 µM. hit rate 0.3% among 340,000. HEK293 TMEM16A/YFP-H148Q/I152L, iodide quench fluorescence; hits give low values;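 active = fluorescence-ratio B-score plate-corrected deviation score at least 3 library SD below zero, with starting fluorescence score within 5 deviations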;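 note: channel opened by trigger with iodide after compound preincubation; score built on the fluorescence ratio of max minus min over baseline; more negative score means more quench and so TMEM16A activation or potentiation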
Target sequence (Q8BHY3 whole entry, looked up): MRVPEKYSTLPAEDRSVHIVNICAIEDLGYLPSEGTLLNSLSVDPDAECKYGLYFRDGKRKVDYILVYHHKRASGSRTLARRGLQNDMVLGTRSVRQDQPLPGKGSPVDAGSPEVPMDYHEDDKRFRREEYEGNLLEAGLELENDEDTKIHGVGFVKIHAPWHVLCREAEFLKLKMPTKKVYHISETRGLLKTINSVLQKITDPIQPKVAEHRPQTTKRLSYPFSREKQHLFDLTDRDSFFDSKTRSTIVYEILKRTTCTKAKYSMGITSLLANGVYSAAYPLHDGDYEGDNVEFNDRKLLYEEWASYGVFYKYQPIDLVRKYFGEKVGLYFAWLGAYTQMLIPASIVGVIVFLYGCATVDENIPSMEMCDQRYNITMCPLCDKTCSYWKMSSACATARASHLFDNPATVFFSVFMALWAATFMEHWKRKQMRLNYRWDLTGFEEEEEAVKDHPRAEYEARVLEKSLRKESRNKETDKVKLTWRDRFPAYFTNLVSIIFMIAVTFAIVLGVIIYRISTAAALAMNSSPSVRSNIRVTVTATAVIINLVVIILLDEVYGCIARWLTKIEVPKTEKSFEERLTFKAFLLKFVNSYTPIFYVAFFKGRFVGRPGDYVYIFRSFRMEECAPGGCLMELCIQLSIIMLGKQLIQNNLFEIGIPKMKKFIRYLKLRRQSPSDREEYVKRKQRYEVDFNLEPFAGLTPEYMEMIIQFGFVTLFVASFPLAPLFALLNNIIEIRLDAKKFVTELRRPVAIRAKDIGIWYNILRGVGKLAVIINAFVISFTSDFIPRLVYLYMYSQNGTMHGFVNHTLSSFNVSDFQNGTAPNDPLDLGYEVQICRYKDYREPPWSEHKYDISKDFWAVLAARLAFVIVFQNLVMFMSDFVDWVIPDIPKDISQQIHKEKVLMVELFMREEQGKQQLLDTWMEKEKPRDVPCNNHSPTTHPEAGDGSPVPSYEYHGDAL
CRFR2-BP antag = blocks CRF-induced signaling of the CRF-BP/CRF-R2 complex. HEK293 CRF-R2/CRF-BP, CRF-induced calcium fluorescence. inhibition, % at 11.8 µM. hit rate 0.59% among 350,000;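 active = inhibition of the ligand-induced calcium signal above about 50% at the single tested concentration, limit read from the data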
ANO1 block = blocks the mouse calcium-activated chloride channel TMEM16A; normalized B-score (activity score, 25-100; higher = stronger inhibition) at 10 µM; Q8BHY3; HEK293 TMEM16A/YFP iodide influx fluorescence, ionomycin; hit rate 1.2% among 310,000;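 active = ratio plate-corrected score three or more library SD toward inhibition, starting fluorescence score within five deviations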;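 note: score derived from kinetic fluorescence span divided by baseline fluorescence per well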
An asterisk follows results filed as active; i = inactive; · = no result shown.

SMILES	CRFR2-BP ag	GRIN3A LBD mod	MPTP block	TMEM16A act	CRFR2-BP antag	ANO1 block
COc1ccc2o/c(=N\O)c(C(=O)Nc3ccccc3OC)cc2c1	14.8	-14.1	0.5	i	-49.9	i
Cc1cc(S(=O)(=O)N2CCOCC2)ccc1OCC(=O)Nc1ccc(F)cc1	1.1	-0.2	0.7	i	-16.2	i
O=C(O)CC(CC(=O)Nc1ccc(-n2ccc(C(F)(F)F)n2)cc1)c1ccccc1 (stereo unspecified)	8.9	-1.3	4.2	i	-4.3	i
CN(C)S(=O)(=O)c1cccc(-c2nn(-c3ccccc3)cc2/C=C(/C#N)C(=O)NCc2ccco2)c1	11.2	15.5*	-1.3	i	18.3	i
CCOc1cc(C(=O)Nc2cc(C(=O)OC)ccc2C)ccc1OCC(=O)N1CCOCC1	0.1	-4.1	-0.8	i	-7.8	·
Cc1ccc(NCc2nc3ccccc3n2C)c(C)c1	-0.8	0.7	0.5	i	-21.9	i
O=C1CCCCC(=O)[C@H](O)C[C@H](c2ccccc2)O1	·	·	-0.8	·	·	·
Nc1ncnc2c1ncn2[C@@H]1O[C@H](CNCc2ccccc2)[C@@H](O)[C@H]1O	-1.7	-0.5	-0.1	·	-8.0	·
Cn1c(O)c(/C=C2\C=NN=C2c2ccccc2)sc1=S	0.8	4.3	8.4	i	11.6	i
CCOc1ccc(NC(=O)COC(=O)CNC(=O)c2ccc(-c3ccccc3)cc2)cc1	-0.9	-0.2	-1.0	i	-0.9	·
Cc1cc(/C=C2\NC(=S)N(C)C2=O)ccc1N1CCCC1	282.6*	-14.9	9.0	i	-342.7	i
COc1ccc(OCc2nc3c4c(ncn3n2)-c2ccccc2CC42CCCC2)cc1	-0.1	4.4	35.1	i	-4.6	i
CC(=O)NCCNC(=O)c1ccc(NC2=NC3CS(=O)(=O)CC3S2)cc1 (stereo unspecified)	5.0	1.1	0.7	-12.1*	-14.3	i
Cc1ccc(N(C(=O)Cn2nnc(-c3ccccc3)n2)C(C(=O)NC2CCCCC2)c2ccccn2)cc1C (stereo unspecified)	-2.7	-3.0	-0.1	i	55.9*	i
CN(C)c1cccc(C(=O)NCC(c2ccco2)N(C)C)c1 (stereo unspecified)	-1.0	0.2	0.0	i	0.4	i
CN1/C(=C\C(=S)NC(=O)c2ccccc2Cl)C(C)(C)c2ccccc21	3.0	-0.4	6.7	i	1.7	i
Cc1nc(NCC2CCCO2)c2nnn(Cc3ccccc3)c2n1 (stereo unspecified)	-1.5	0.7	0.0	i	4.6	i
CC(C)C[C@H]1COCCS(=O)(=O)N1Cc1cccc(F)c1	-2.4	1.8	-0.5	i	5.9	i
CCS(=O)(=O)C(C)(CCl)C(=O)Nc1ccc(C(=O)OC)cc1 (stereo unspecified)	-1.6	12.5*	2.3	i	6.3	i
O=C1OC2(c3ccccc31)c1cc(I)c(O)c(I)c1Oc1c2cc(I)c(O)c1I	·	·	·	·	·	i
Cc1nnc(N=c2ssnc2Cl)o1	-8.5	21.3*	1.0	i	13.5	·
O=Cc1ccc(Oc2cc(-c3ccccc3)nc(-c3ccccc3)n2)cc1	9.6	-7.0	-29.3	i	-30.2	i
Cn1c(=O)[nH]c(=O)c2c1nc(SCCN1CCCCC1)n2Cc1ccccc1	-1.6	11.7*	-1.5	i	3.4	i
COc1ccc(C(=O)O/N=C(\N)c2ccccc2)cc1OC	-2.5	-3.7	-0.3	i	19.3	i
O=C(O)COc1ccc(NC(=O)c2ccc3c(c2)C(=O)N(Cc2ccccc2)C3=O)cc1	0.0	10.3*	-1.8	i	17.3	i
SMILES	CRFR2-BP ag	GRIN3A LBD mod	MPTP block	TMEM16A act	CRFR2-BP antag	ANO1 block
Cc1ccccc1CN(C)CC(=O)Nc1ccccc1Oc1ccccc1	2.7	14.0*	-0.1	i	2.8	i
COc1ccccc1S(=O)(=O)Cc1ccc(C(=O)NCc2ccccc2)o1	-0.2	1.9	-1.4	i	54.6*	i
Cc1ccc(C)c(CSc2nnc(CCN)o2)c1	-1.6	0.9	-1.6	i	-2.8	i
COc1ccc(-c2ccc3c(c2)S(=O)(=O)c2cccc(C(=O)NCc4cccc(OC(F)(F)F)c4)c2C3=O)cc1OC	25.9	-4.2	-1.2	-4.63*	-8.3	·
COc1ccc(-c2csc(NC(=O)CS(=O)(=O)c3ccccc3)n2)cc1OC	0.6	·	-0.3	·	-21.6	·
Cn1c(=O)c(N)c2c3c(c(Br)ccc31)C(=O)c1ccccc1-2	88.8*	-6.1	4.3	i	-56.4	i
Cc1csc(=Nc2ccccc2)n1Cc1ccco1	-11.7	-3.5	-1.7	i	53.4*	i
CC1(C)Nc2ccccc2C(=O)N1c1ccccc1	-0.2	-0.8	0.1	i	-2.8	i
O=C(Nc1nnc(SCc2ccccc2Cl)s1)C1COc2ccccc2O1 (stereo unspecified)	0.0	6.6	34.9	i	-40.5	25*
Oc1cccc(-c2nc3c4c(ncn3n2)-c2ccccc2CC42CCCC2)c1	1.4	37.0*	10.8	i	-68.9	i
CCN1C(=O)/C(=C/C=C2\N(CC)c3cc(S(=O)(=O)N(C)C)ccc3N2c2ccccc2)SC1=S	73.1*	0.3	28.1	i	-51.5	i
Cc1cc(OCCCCN2C(=O)NC(C)(C)C2=O)ccc1[N+](=O)[O-]	0.2	-1.4	-1.4	i	-4.1	25*
COc1ccc(C(=O)N/N=C/c2ccccc2OC(=O)c2ccccc2)cc1	0.1	0.6	-1.0	i	6.0	i
Cc1ccc(-n2ncc3c(NCc4cccnc4)ncnc32)cc1C	-1.4	-2.6	1.6	i	-10.7	25*
C#CCNC(=O)C1=C[C@H](c2ccc3c(c2)OCO3)[C@@H](CCCO)[C@H](OCC)O1	-0.6	0.1	-0.5	i	81.3*	i
O=C(COC(=O)CCc1c[nH]c2ccccc12)NCc1ccccc1	-0.9	11.6*	-1.5	i	28.8	i
CC(=O)c1ccc(-c2cccs2)s1	0.8	0.0	1.8	i	63.7*	i
O=C(COc1ccccc1-c1ccccc1)N/N=C/c1ccccn1	0.8	-1.1	-0.1	i	8.9	i
CCN(c1cccc(C)c1)S(=O)(=O)c1ccc2[nH]c(=O)c(=O)[nH]c2c1	-0.5	11.1*	0.4	i	11.4	i
CN(C)c1ccc(P(=O)(OCc2ccccc2)C(O)c2ccncc2)cc1 (stereo unspecified)	-1.5	0.3	-1.5	i	18.2	25*
CC(C)(C)C(=O)Nc1ccc(C(=O)N/N=C/c2ccccc2OC(=O)c2ccc(Cl)cc2)cc1	7.8	21.4*	1.8	i	12.8	i
